system: LXRb homodimer (NR concentration 270 nM); experiment: PBM binding z-score (relative to random genomic background probes); higher = stronger binding; sequences stand for … in GC…GCGATTGACAGCGTAGAATGAAGG
How it was run: (§1)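 Custom Agilent 4×180K protein-binding microarrays carried double-stranded probes. Their 34-nt variable regions held direct-repeat seeds, single-nucleotide variants, half-site ablations and random human genomic background sequences. Arrays were incubated 1 h with ligand-free nuclear receptor dimers in PBS pH 7.4, 2% milk, 0.02% Triton X-100, 1 mM DTT, 0.2 mg/mL BSA and 0.4 mg/ml salmon testes DNA. Antibodies against each partner (one per run) detected binding, and scanned fluorescence was regression-normalized. Binding z-scores use random background probes as reference.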

Sequence | PBM binding z-score
ATCGAAAGGTCGACGAGGTGAATATACACCGTTT | 0.511
CGTCCTAGGTCAAGGTCAGTGAAAGAGACTCGAA | 0.178
CTCGAAAGGTCGTGCTCAGGTGAGCATACCAAAC | 0.516
ATCGAAAGGTCGAAGGTGAGTATACCCACCCGAA | 0.5
CCGGCTGGGGCAGAAAGGTTACCATACCATCCGG | -1.29
AGAATGAGGTTATTAAGACCAGGGAATTGCGGTC | -0.232
ATCGAACGGTCGAAGGTGAGTATACCCACCCGAA | -0.206
CATACAGGGTCAGCTAGGCAAGAGTAGGGACGGC | 0.0161
AGAATGAGGTTAAGATCAGGGAAACAGAATACAT | -0.0135
ACAGACAGGTGAGGGAAGGTAACTCAGCTGGACG | -0.443
GCTAGTTGGTCAGTAGAAGGTCACACACCGGTCG | 0.231
CCAGACAGGTGAGAAGGCAACTCAGCCTCGATTA | -0.663
ATCTCTAGGTAAAGTTCCGTGAAAGATCGATAGA | 0.829
TCTAGTTGGTCACGGAGGTCACGCACGACGGGTA | 0.74
TTACCATGGTGAAAGGTCGTTGATGCACGCCTTG | -0.316
CGAACTAGGTCATTGACAGGACATTGAATAGTAA | 0.107
GGAACGAGGGCAAGTAGATAGCAGAGTTTGATGG | -0.00645
AGAACGAGGGCACGCTGAGTTGATCGCAGAGTAG | -0.872
CATCCAGGGTCAGCTAGGCCAGAGTAGGGACGGC | 0.239
CCGAGTAGGTTATGGGGAATTCAGGCAACGGTGA | 0.311

Sequence | PBM binding z-score
ACTCGGAGGACAAAGGTCGGAGCTACGCCAGTGA | -0.291
GGAACGAGGGCAAAGTTGACAGCATCTGTCGACG | -0.409
TCTTGTTGATCAAGCAGGTTAAGAAAGCCTGAGT | -0.269
CCGAGTAGGTTATGGGGCCTTCAGGCAACGGTGA | -0.362
TCTCGGAGGACGCGAAAGGTCAGAGCTCGACATC | -0.501
TAGCCTAGGTCAGATTGGGCCAGTATACGCTATA | -0.0361
GATATTAGTTGAAAGGGCAACCGAATGATTCTCG | 0.285
GGAACGAGGGCAAGCTGATAGCAGAGTTTGATGG | -1.04
CCGACTGGGGCACGGTTACCATAACGCACAGCCA | -0.878
GCAGACAGGTGGAACGCAGGTAACTCAGGGTGGC | -1.13
AGAATGAGGCTATACGTAGATCAGGGAAGAAAGT | -0.243
CCAGACAGGTGAGAAGGTACCTCAGCCTCGATTA | -0.562
GCTAGCAGGCCATTTGCGTCACTCAATGACGGGC | -0.965
ATCGAAAGTTCGACGAGGTGAGTATACACCGTTT | 0.233
CCTCAGAGGACAACAGGAGGTCAGAGCTGCCAGA | -0.195
CGTCAAAGTTCAACTAAGGTAACGTACAGCACGC | 2.05
GAAACAGGGTCAAGGCCAGAGTACGCGTATTGAT | -0.239
GCTTGTAGATCAAGGTTAAGAACGACTAAGCTAA | -0.704
TCTTGTAGATCAAAGGTTAAGAATGCCGAAGCCT | 0.134
GCTTGTAGTTCAAGGTTAAGAAAGACTAAGCTAA | -0.369

system: PPARa:RXRa (NR concentration 270 nM, RXRa partner concentration 90 nM); experiment: as above
How it was run: as §1

Sequence | PBM binding z-score
ATCGAAAGGTCGACGAGGTGAATATACACCGTTT | 4.54
CGTCCTAGGTCAAGGTCAGTGAAAGAGACTCGAA | 4.87
CTCGAAAGGTCGTGCTCAGGTGAGCATACCAAAC | 4.76
ATCGAAAGGTCGAAGGTGAGTATACCCACCCGAA | 4.67
CCGGCTGGGGCAGAAAGGTTACCATACCATCCGG | 1.61
AGAATGAGGTTATTAAGACCAGGGAATTGCGGTC | 2.8
ATCGAACGGTCGAAGGTGAGTATACCCACCCGAA | 0.517
CATACAGGGTCAGCTAGGCAAGAGTAGGGACGGC | 4.34
AGAATGAGGTTAAGATCAGGGAAACAGAATACAT | 3.67
ACAGACAGGTGAGGGAAGGTAACTCAGCTGGACG | 0.389
GCTAGTTGGTCAGTAGAAGGTCACACACCGGTCG | 2.69
CCAGACAGGTGAGAAGGCAACTCAGCCTCGATTA | 0.376
ATCTCTAGGTAAAGTTCCGTGAAAGATCGATAGA | 0.649
TCTAGTTGGTCACGGAGGTCACGCACGACGGGTA | 4.54
TTACCATGGTGAAAGGTCGTTGATGCACGCCTTG | 4.04
CGAACTAGGTCATTGACAGGACATTGAATAGTAA | 4.56
GGAACGAGGGCAAGTAGATAGCAGAGTTTGATGG | 1.36
AGAACGAGGGCACGCTGAGTTGATCGCAGAGTAG | 2.16
CATCCAGGGTCAGCTAGGCCAGAGTAGGGACGGC | 4.34
CCGAGTAGGTTATGGGGAATTCAGGCAACGGTGA | 1.23

Sequence | PBM binding z-score
ACTCGGAGGACAAAGGTCGGAGCTACGCCAGTGA | 2.9
GGAACGAGGGCAAAGTTGACAGCATCTGTCGACG | 4.78
TCTTGTTGATCAAGCAGGTTAAGAAAGCCTGAGT | 0.497
CCGAGTAGGTTATGGGGCCTTCAGGCAACGGTGA | 1.33
TCTCGGAGGACGCGAAAGGTCAGAGCTCGACATC | 3.2
TAGCCTAGGTCAGATTGGGCCAGTATACGCTATA | 1.43
GATATTAGTTGAAAGGGCAACCGAATGATTCTCG | 2.63
GGAACGAGGGCAAGCTGATAGCAGAGTTTGATGG | 1.37
CCGACTGGGGCACGGTTACCATAACGCACAGCCA | 0.346
GCAGACAGGTGGAACGCAGGTAACTCAGGGTGGC | -0.427
AGAATGAGGCTATACGTAGATCAGGGAAGAAAGT | 0.0162
CCAGACAGGTGAGAAGGTACCTCAGCCTCGATTA | 0.192
GCTAGCAGGCCATTTGCGTCACTCAATGACGGGC | -0.622
ATCGAAAGTTCGACGAGGTGAGTATACACCGTTT | 1.18
CCTCAGAGGACAACAGGAGGTCAGAGCTGCCAGA | 2.09
CGTCAAAGTTCAACTAAGGTAACGTACAGCACGC | 5.25
GAAACAGGGTCAAGGCCAGAGTACGCGTATTGAT | 6.22
GCTTGTAGATCAAGGTTAAGAACGACTAAGCTAA | 1.59
TCTTGTAGATCAAAGGTTAAGAATGCCGAAGCCT | 4.68
GCTTGTAGTTCAAGGTTAAGAAAGACTAAGCTAA | 2.55
